High-throughput results as filed in PubChem.
SW480 rerep = induces DNA re-replication in SW480 colon adenocarcinoma cells; Potency, µM (series often up to 46.1 µM), for the others: at the top dose re-replication activation, most hits filed as activators; SW480 DNA re-replication, Hoechst DNA content imaging, 48 h; 1.8% of 340,000 active; further: potency means the concentration at half of the fitted maximal effect; % of control where 0% means no effect; nearly all actives have a fitted effect of over 55% in size
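250 cells/well; 23 nL cpd via pin tool; 48 hr, 37 C, 5% CO2; Hoechst 40 min; imager read of total nuclear intensity, ex 405/em 500-530 nm.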
KB-3-1 tox = kills parental KB-3-1 adenocarcinoma cells; Potency, µM (series often up to 46.1 µM), actives largely listed as cytotoxic; KB-3-1 viability, CellTiter-Glo ATP luminescence, 72 h; 1.4% of 400,000 active; further: potency means the concentration at half of the fitted maximal effect; on the % scale 0 is the no-effect control and ±100 the full control effect; nearly all actives have a fitted effect of over 60% in size
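Using CellTiter-Glo luminescence, growth of non-resistant KB-3-1 adenocarcinoma cells is assessed 72 h after pin-tool compound addition at 37 °C. Normalized responses across the concentration series yield fitted curves.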
ASM inhibitor = blocks human secretory acid sphingomyelinase | P17405 | placental ASM, HMU-PC fluorogenic substrate, 60 min | Potency, µM (titrated, usually from 57.5 µM), without a hit: at the top dose activity change, negative = inhibition, most hits filed as inhibitors | 0.006% of 340,000 active | AID 504937; further: potency means the concentration at half of the fitted maximal effect
Target sequence (P17405 47-631 limits assumed): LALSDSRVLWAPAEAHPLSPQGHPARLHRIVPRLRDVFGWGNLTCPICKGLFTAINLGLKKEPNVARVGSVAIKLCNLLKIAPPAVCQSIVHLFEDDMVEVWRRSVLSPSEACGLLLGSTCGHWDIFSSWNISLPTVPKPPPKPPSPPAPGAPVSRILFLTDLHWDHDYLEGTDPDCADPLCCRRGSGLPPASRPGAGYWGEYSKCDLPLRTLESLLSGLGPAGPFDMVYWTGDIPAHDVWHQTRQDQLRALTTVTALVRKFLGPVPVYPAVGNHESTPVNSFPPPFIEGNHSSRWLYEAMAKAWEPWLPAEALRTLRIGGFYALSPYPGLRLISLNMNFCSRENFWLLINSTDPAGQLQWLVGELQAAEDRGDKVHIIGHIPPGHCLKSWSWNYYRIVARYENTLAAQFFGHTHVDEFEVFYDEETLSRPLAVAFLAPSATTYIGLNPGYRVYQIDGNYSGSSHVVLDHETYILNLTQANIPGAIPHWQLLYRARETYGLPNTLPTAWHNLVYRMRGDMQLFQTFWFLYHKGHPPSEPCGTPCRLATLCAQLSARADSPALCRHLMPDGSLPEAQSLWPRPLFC
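Human placenta-derived ASM preincubated with compound 10 min at room temperature, then reacted with 9 uM (final) fluorogenic HMU-PC substrate for 60 min at 37 C. Stop solution raises pH to 10; fluorescence read at Ex 386/Em 447 nm.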
Giardia killer = Giardia lamblia killing; Giardia lamblia trophozoite viability; activity change, % at 7.66 µM, hits read low; 0.15% of 340,000 active; AID 540267; in the data active means activity change below about -80%; inconclusive means between about -30% and that limit;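 further: parasites exposed to compound for two days anaerobically before the ATP read; on the % scale 0 is the no-effect control and ±100 the full control effect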
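Compounds were tested on trophozoites seeded at 100 cells/well and held 48 hrs at 37 deg C anaerobically. An ATP-based luminescent kit measured the remaining live cells.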
MCF10A rerep = inducers of DNA re-replication in MCF 10A breast cells | 2.9% of 350,000 active | MCF 10A DNA re-replication, Hoechst nuclear intensity, 48 h | Potency, µM (highest dose often 46.1 µM), inactives show at the top dose activity, positive = re-replication, actives largely listed as activators; further: potency means the concentration at half of the fitted maximal effect; % of control where 0% means no effect; nearly all actives have a fitted effect of over 50% in size
KB-V1 cytotox = kills drug-selected multidrug resistant KB-V1 cells | 3.4% of 400,000 active | KB-V1 MDR cells viability, CellTiter-Glo, 72 h | Potency, µM (top dose mostly 46.1 µM), hits mostly cytotoxic; further: potency means the concentration at half of the fitted maximal effect; on the % scale 0 is the no-effect control and ±100 the full control effect; nearly all actives have a fitted effect of over 60% in size
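KB-V1 cells (P-gp-expressing MDR subline of KB-3-1) in phenol-red-free DMEM with 10% FBS were exposed to library compounds over a concentration series for 72 h at 37 degrees C. Viability read by CellTiter-Glo luminescence; concentration-effect curves fitted after normalization.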
* = called active by the depositor; i = inactive; ? = inconclusive; nt = no result shown; [ ] = remark or other dose. This is a sample that favours compounds with a hit; in the whole collection about 6.9% have one here. Unless noted, the call rests on the fitted dose curve; in most records, active means well fitted curve in the direction sought with a large enough effect; inconclusive means small, poorly fitted or top-dose-only effect, or another doubt; inactive means no such curve, though single readings can be large; an effect the other way counts as inactive or inconclusive.

SMILES	SW480 rerep	KB-3-1 tox	ASM inhibitor	Giardia killer	MCF10A rerep	KB-V1 cytotox
CCCN1CNc2c(c(=O)[nH]c(=S)n2CCc2ccccn2)C1	nt	nt	nt	5.3	nt	nt
O=C(NC(=S)Nc1ccccc1Br)C1CCCCC1	0.3%	i	-0.8%	-9.3	?	16.4µM*
COc1ccc(CN(C)CC(=O)Nc2cc3oc4ccccc4c3cc2OC)c(OC)c1	24.4%	i	-14.7%	-15.8	?	i
CC(C)(C)c1nnc(NC(=O)c2cc(-c3ccccc3)nc3ccccc23)s1	-0.8%	i	-12.1%	-3.8	20.3%	i
CCCCCCCCCn1c2c(c(=N)c3c1CCC3)CCC2	19.0%	1.03µM*	-15.5%	45.3	?	i
Cc1ccc(-c2nn(-c3ccccc3)cc2CO)cc1	-4.5%	i	-2.4%	-12.2	-1.0%	i
Cc1nn(-c2nc3ccccc3[nH]2)c(N)c1-c1ccc(Cl)cc1	?	?	-19.9%	-3.9	?	18.4µM*
O=C(CCC1N=C2c3ccccc3N=C(SCC(=O)Nc3ccc(F)cc3)N2C1=O)NCc1ccco1 (configuration not stated)	nt	i	nt	nt	nt	?
N#Cc1c(NC(=O)c2ccccc2)sc2c1CCCCC2	-0.5%	i	-3.0%	-0.8	2.1%	i
Cn1c(CSCc2ccc(F)cc2)nnc1SCC(=O)N1CCN(c2ccccc2)CC1	-4.8%	?	3.2%	-16.9	2.6%	16.4µM*
COc1cc(OC)c(NC(=O)C2CCCN(c3ncnc4c3nc3n4CCCCC3)C2)cc1Cl (configuration not stated)	nt	i	nt	nt	nt	i
Cc1ccc(Cl)cc1-n1ncc2c(N3CCC(C)CC3)ncnc21	nt	i	nt	nt	nt	i
CN(/N=C/c1ccc([N+](=O)[O-])o1)c1ccccc1	-5.5%	i	-9.5%	?	-0.5%	i
COc1ccc(/C=N/NC(=O)c2cc3cc(OC)c(OC)cc3[nH]2)cc1	-2.9%	i	76.6%	-8.1	-6.9%	i
CCCN1C(=O)c2cccc3c(N4CCCCC4)ccc(c23)C1=O	nt	i	7.2%	-14.8	3.66µM*	?
COc1ccc(/C=C2\Sc3ccc(C(=O)NCc4cccnc4)cc3N(C)C2=O)cc1OC	?	i	14.4%	-16.1	?	i
N#Cc1c(Cl)nsc1NC(=O)c1ccccc1	0.6%	?	-1.7%	1.6	?	7.31µM*
O=C(Cn1cnc2c(cnn2-c2ccc(F)cc2)c1=O)NCc1ccco1	?	9.2µM*	-0.1%	-1.4	14.6µM*	8.2µM*
Cc1cccc(-c2n[nH]c(=S)n2C)c1	-5.3%	?	9.5%	-6.8	-1.1%	20.6µM*
Nc1nonc1-c1nc2ccccc2n1CC(=O)N/N=C\c1ccc(-c2ccc(Cl)cc2)o1	?	?	2.5%	17.9	8.91µM*	?
CCOc1ccc(-c2nc3c(c(SCC(=O)N4CCCCC4)n2)Cc2cccc(OC)c2O3)cc1	nt	i	nt	nt	nt	i
COc1ccc(N/N=C(\C=N\O)C(=O)c2ccc(OC)cc2)cc1	?	?	-29.5%	-16.8	6.51µM*	i
CCOC(=O)c1c(-c2ccc(OC)cc2)csc1NC(=O)CSc1ccccc1	7.5%	?	-2.4%	-15.6	7.31µM*	i
CCN1CCC(N(Cc2ccc3c(c2)OCO3)C(=O)Nc2cc(F)ccc2F)CC1	nt	i	nt	nt	nt	i
CCC(C)(C)n1nnnc1CN(Cc1cc2cc(OC)ccc2[nH]c1=O)C1CCCC1	?	i	18.6%	22.6	5.8µM*	18.4µM*
SMILES	SW480 rerep	KB-3-1 tox	ASM inhibitor	Giardia killer	MCF10A rerep	KB-V1 cytotox
CCN(Cc1cccc(S(=O)(=O)O)c1)c1ccc(C(=C2C=CC(=[N+](CC)Cc3cccc(S(=O)(=O)O)c3)C=C2)c2ccccc2S(=O)(=O)[O-])cc1	nt	i	nt	nt	nt	i
Cc1sc(NC(=O)C2CCCCC2)c(C#N)c1-c1ccccc1	-0.4%	i	-2.8%	-16.4	18.8%	i
O=S(=O)(Nc1cc(Sc2cccc3cccnc23)c(O)c2ccccc12)c1ccccc1	8.2µM*	nt	nt	nt	23.1µM*	nt
O=C(Cn1c(=O)n(Cc2ccccc2)c(=O)c2sc3ccccc3c21)Nc1ccc(F)cc1	nt	i	nt	nt	nt	i
COC(=O)c1ccc(-n2c(C)cc(C(=O)CSc3ccc(NC(C)=O)cc3)c2C)cc1	-3.8%	i	-20.6%	0.2	?	?
O=Cc1ccc(CS)cc1	nt	i	nt	nt	nt	i
CCOC(=O)c1cnc(-n2cc(C)cn2)nc1Nc1ccccc1OC	10.3%	?	-2.7%	4.1	18.1%	1.84µM*
COc1cc2c3nnc(-c4ccc(F)cc4)c-3cn(Cc3cccc(F)c3)c2cc1OC	6.51µM*	?	42.1%	-10.2	?	i
CCN(CC)S(=O)(=O)c1ccc(N2CCCC2)c(NC(=O)Cc2ccc(OC)cc2)c1	9.7%	i	1.9%	5.8	?	23.1µM*
O=c1c2c([nH]c3ccc(Br)cc13)CCCC2	-7.1%	i	-0.7%	4.5	21.8%	i
O=C(NCc1ccccn1)c1ccc(-c2ccccc2)cc1	-35.6%	i	1.0%	2.8	-0.3%	i
Cc1ccc(-c2nn3c(=O)cc(CN4CCN(C(=O)c5ccc(C(C)(C)C)cc5)CC4)nc3s2)cc1	nt	i	nt	nt	nt	i
CC(C)SC1=NC(C)(C)C=C(/C=C/c2ccc(Cl)cc2Cl)N1	?	?	-12.5%	5.6	8.2µM*	i
CC1(Cc2cccc(F)c2)C(=O)Nc2ccc(S(=O)(=O)NC3CCCCC3)cc21 (configuration not stated)	nt	i	nt	nt	nt	i
S=C(NCc1ccc(Cl)cc1)NC1CCN(Cc2ccccc2)CC1	16.4µM*	?	1.6%	1.8	?	16.4µM*
O=C(COc1ccc2ccccc2c1Br)N1CCN(c2ccccn2)CC1	?	?	-19.3%	1.4	96.6%	23.1µM*
O=C(N/N=C/c1ccc2c(c1)OCO2)c1ccc(COCC(F)(F)C(F)F)cc1	6.51µM*	8.2µM*	8.3%	-7.5	?	i
